The values that follow come from PubChem BioAssay AID504850 (National Center for Advancing Translational Sciences (NCATS), 2011).

About 1,200 (52%) of roughly 2,300 compounds were called active. Inconclusive results (about 34%) are left out. The call rests on the fitted dose curve; in most records, active means well fitted inhibition curve with a large enough effect; inconclusive means small, poorly fitted or top-dose-only effect, or effect the other way; inactive means no such curve, though single readings can be large or run the other way. So high a share suggests a set chosen from earlier hits. The list shows a part of the results.
Potency means the concentration at half of the fitted maximal effect.

This assay in a line: Confirmation screen for delayed death inhibitors of the malarial parasite plastid, 48 hour incubation. Further: nearly all actives have a fitted effect of over 65% in size. The settings on record: P. falciparum-infected erythrocytes, luciferase growth; series mostly up to 28.7 µM. The procedure, abridged: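 Single-generation (48 h, 37 C) exposure of integrated firefly luciferase-reporter P. falciparum in red cells, 0.1% parasitemia at 2% hematocrit, Albumax-supplemented RPMI. Falling luciferase signal marks parasite growth inhibition.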
With `Cc1cc(NC(=O)CSCC(=O)Nc2ccccc2Oc2ccccc2)no1`, the Potency was 14.1 µM (active).

As for `COC(=O)[C@@H]1C[C@]2(OC(=O)c3ccccc3)C=CC(=O)C[C@@H]2N1C(=O)OCc1ccccc1`, the Potency is 14.1 µM (active).

As to `CN1C(=O)Cc2cc(S(=O)(=O)N3CCN(c4cccc(C(F)(F)F)c4)CC3)ccc21`, the Potency was 11.2 µM (active).

For the molecule `COc1ccc(Nc2cc(Cl)ccc2C(=O)O)cn1`, the Potency entry is “inactive”.

`O=C(/C=C/c1cccnc1)/C=C/c1cccnc1`: the Potency was 4.47 µM (active).

Turning to `COc1ccccc1-c1cc(C(=O)N/N=C/c2ccc(C)s2)c2ccccc2n1`, the Potency was 5.62 µM (active).

Consider `C=C1c2c(Cl)ccc(O)c2C(O)=C2C(=O)[C@@]3(O)C(O)=C(C(N)=O)C(=O)[C@@H](N(C)C)[C@@H]3[C@@H](O)[C@H]12`, for which the Potency is 4.47 µM (active).

Take `COc1cccc(CN2CCN(c3nc4nonc4nc3N3CCCCC3)CC2=O)c1`: the Potency was 10 µM (active).

Take `O=C(CCCN1C(=O)/C(=C/c2cccs2)SC1=S)Nc1ccc(O)cc1`: the Potency is 11.2 µM (active).

Consider `Cc1ccc(S(=O)(=O)N(Cc2ccccc2)C(C)C)cc1`, for which the Potency result is “inactive”.

Regarding `Cc1ccc(-c2csc(SCC(=O)c3c(N)n(C4CC4)c(=O)[nH]c3=O)n2)cc1`, the Potency result is “inactive”.

Turning to `O=C1C(=O)c2ccccc2C(O)=C1c1cccc([N+](=O)[O-])c1`, the Potency was 12.6 µM (active).

For `Cn1nnnc1Sc1ncnc2scc(-c3cccc(F)c3)c12`, the Potency was 12.6 µM (active).

As to `COC1C(OC(=O)/C=C/C=C/C=C/C=C/C(=O)O)CCC2(CO2)C1C1(C)OC1CC=C(C)C` (stereo not drawn), the Potency was 0.0562 µM (active).

Turning to `Cc1c(OC(C)C(=O)N2C[C@H]3C[C@@H](C2)c2cccc(=O)n2C3)ccc2c3c(c(=O)oc12)CCC3` (stereo partly drawn), the Potency was 12.6 µM (active).

On to `O=C1c2ccccc2-n2c1nc1ccccc1c2=O`, for which the Potency was 0.708 µM (active).

Regarding `O[C@@H]1[C@@H](O)C=C2CCN3Cc4cc5c(cc4[C@H]1C23)OCO5` (stereo partly drawn), the Potency is 1.58 µM (active).

As to `COCCN1CCCC(CNCc2cn(C)nc2-c2ccc(Oc3ccccc3)cc2)C1` (stereo not drawn), the Potency was 7.94 µM (active).

Regarding `Cc1onc(-c2c(Cl)cccc2Cl)c1C(=O)N=C(N)N1CC(C)OC(C)C1` (stereo not drawn), the Potency is 11.2 µM (active).

For the molecule `COc1cc(OC)c(OC)cc1CN1CCN(C(=O)c2cccc3ccccc23)CC1`, the Potency is 12.6 µM (active).

As to `CC1(C)CC(=O)c2sc(NC(=O)CCS(=O)(=O)c3ccccc3)nc2C1`, the Potency result is “inactive”.

In the case of `CCN(C(=O)c1cc2c(=O)n3ccccc3nc2n1CCCOC)C1CCCCC1`, the Potency is 12.6 µM (active).

`CO[C@H](C(=O)[C@@H](O)[C@@H](C)O)C1Cc2cc3cc(O[C@H]4C[C@@H](O[C@H]5C[C@@H](O)[C@H](O)[C@@H](C)O5)[C@@H](O)[C@@H](C)O4)c(C)c(O)c3c(O)c2C(=O)[C@H]1O[C@H]1C[C@@H](O[C@H]2C[C@@H](O[C@H]3C[C@](C)(O)[C@H](O)[C@@H](C)O3)[C@H](O)[C@@H](C)O2)[C@H](O)[C@@H](C)O1` (stereo partly drawn): the Potency is 0.562 µM (active).

For `COc1cccc(F)c1C(C[N+](=O)[O-])c1c(N)n(C)c(=O)n(C)c1=O` (stereo not drawn), the Potency was 5.01 µM (active).

For the molecule `CC[C@@H](C)C(NC(=O)OC(C)(C)C)c1cn([C@@H](CCCCNC(=O)OC(C)(C)C)C(=O)N2CCN(C(=O)OC(C)(C)C)CC2)nn1` (stereo partly drawn), the Potency was 2 µM (active).

As to `CCOC(=O)CC(Nc1nc(N2CCOCC2)nc(N2CCOCC2)n1)c1ccccc1Cl` (stereo not drawn), the Potency is 6.31 µM (active).

In the case of `NC(=O)C1CCN(CC(=O)Nc2cccc(C(=O)Nc3cccc(C(F)(F)F)c3)c2)CC1`, the Potency is 2 µM (active).

Regarding `CCOC(=O)c1c(NC(=O)CSc2c[nH]c3ccccc23)sc2c1CCCC2`, the Potency is 14.1 µM (active).

As for `CCC(=O)c1ccc(OCC(O)CNC(C)c2ccccc2)cc1` (stereo not drawn), the Potency was 11.2 µM (active).

As to `CC1(C)CCSC(/C=C/c2ccccc2)=N1`, the Potency was 7.94 µM (active).

As for `Nc1nc(SCC(=O)NCC2CCCO2)[nH]c(=O)c1NC(=O)c1ccc(F)c(F)c1` (stereo not drawn), the Potency was 12.6 µM (active).

As to `COc1ccc(N(C)S(=O)(=O)c2cccc(C(=O)NCc3ccc(C)cc3)c2)cc1`, the Potency was 12.6 µM (active).

Take `COc1ccccc1OCC(=O)Nc1cc(Cl)ccc1Oc1ccccc1`: the Potency entry was “inactive”.

On to `Cc1cc(C)n(-c2ccc(C(=O)Nc3ccc(S(=O)(=O)NCc4ccco4)cc3)cc2)n1`, for which the Potency is 10 µM (active).

Turning to `CC(=O)c1ccc(NC(=O)C2Cc3ccccc3CN2C(=O)c2ccccc2)cc1` (stereo not drawn), the Potency was 14.1 µM (active).

Consider `CO[C@H]1OC2O[C@@]3(C)CC[C@H]4[C@H](C)CC[C@@H]([C@H]1C)[C@@]24OO3` (stereo partly drawn), for which the Potency was 0.0708 µM (active).

On to `COc1ccc(C2c3c(ncn(CCCN4CCOCC4)c3=N)Oc3ccc4ccccc4c32)cc1OC` (stereo not drawn), for which the Potency was 5.01 µM (active).

For `O=C(CCl)N1CCN(CC(=O)N2CCCC2)CC1`, the Potency was 15.8 µM (active).

Consider `COc1ccccc1N1CCN(C(=O)c2ccc3[nH]c4c(c3c2)CCCC4)CC1`, for which the Potency is 12.6 µM (active).

Regarding `Cc1cccc(N(C)C(=O)CN(C)S(=O)(=O)c2ccc3c(c2)c(=O)n(C)c(=O)n3C)c1`, the Potency was 12.6 µM (active).

For the molecule `CCOC(=O)c1c(C)[nH]c(C(=O)Nc2cc(OCC)c(N3CCOCC3)cc2OCC)c1C`, the Potency is 2.51 µM (active).

As to `Cc1ccc(NC(=O)c2cc(S(=O)(=O)N3CCc4ccccc43)cn2C)cc1`, the Potency was 11.2 µM (active).

With `COc1ccccc1NC(=O)Cn1cnc2sc(C(=O)Nc3ccc(OC)c(OC)c3)c(C)c2c1=O`, the Potency was 12.6 µM (active).

Turning to `CCOC(=O)NC(=O)COC(=O)c1ccc(O)cc1`, the Potency entry is “inactive”.

For the molecule `O=C(CCN1C(=O)S/C(=C\c2ccccc2)C1=O)NC1CCS(=O)(=O)C1` (stereo not drawn), the Potency entry is “inactive”.

For `CSCCn1c(C(C)(C)C)cc(C(=O)O)c1C`, the Potency entry is “inactive”.

For the molecule `O=C(CCl)NCCN1C(=O)S/C(=C\c2cccnc2)C1=O`, the Potency was 7.94 µM (active).

Turning to `CCC(C(=O)Nc1sc(C(N)=O)c(C)c1C(=O)OC)c1ccccc1` (stereo not drawn), the Potency is 12.6 µM (active).

As to `CC(C)C(=O)NCCSc1c[nH]c2ccccc12`, the Potency result is “inactive”.

For the molecule `O=C(O)CCn1c(-c2ccccc2)cc2c1CCCC2=O`, the Potency result was “inactive”.

On to `COc1cc(C(=O)Nc2ccc(Nc3ccccc3)cc2)cc(OC)c1OC`, for which the Potency was 11.2 µM (active).

Regarding `CCOc1ccc(C2C3=C(Nc4nc(N)[nH]c(=O)c42)c2ccccc2C3=O)cc1` (stereo not drawn), the Potency was 14.1 µM (active).

Turning to `COc1ccc(/C=C/C(=O)c2ccccc2)cc1Cn1nnc2ccccc21`, the Potency was 10 µM (active).

For the molecule `C=CCNC(=O)c1onc(CSc2cc(C)ccc2C)c1C(=O)O`, the Potency entry is “inactive”.

As for `C=CCNC(=S)N/N=C/c1ccc(-c2cc(Cl)ccc2Cl)o1`, the Potency is 12.6 µM (active).

With `O=C(O)CCCN1C(=O)/C(=C\C(Cl)=C\c2ccccc2)SC1=S`, the Potency is 14.1 µM (active).

Take `CC(=O)Nc1nc2ccccc2n1Cc1ccc(C)cc1`: the Potency is 6.31 µM (active).

For the molecule `Cc1cccc(Cn2nc(C(C)(C)C)cc2C(=O)Nc2ccc(F)cc2)c1`, the Potency is 4.47 µM (active).

On to `C/C(=C\C(=O)OCCCCCCCCC(=O)O)C[C@@H]1OC[C@H](C[C@@H]2O[C@H]2[C@@H](C)[C@H](C)O)[C@@H](O)[C@H]1O`, for which the Potency is 1.12 µM (active).

As for `CCOC(=O)c1c[nH]c2cc(OCC(C)C)c(OCC(C)C)cc2c1=O`, the Potency was 0.199 µM (active).

As to `OC(CN1C2=NCCN2c2ccccc21)c1ccc2c(c1)OCO2` (stereo not drawn), the Potency is 5.01 µM (active).

On to `CCCCc1nc2cc(C(=O)N3CCN(c4nc(C)cnc4C)CC3)ccc2o1`, for which the Potency was 12.6 µM (active).

For the molecule `N#Cc1ccccc1S(=O)(=O)N1CCC(C(=O)NCc2ccccc2CN2CCCC2)CC1`, the Potency was 12.6 µM (active).

For `Cc1onc(-c2c(F)cccc2Cl)c1-c1nnc(-c2ccc(C(F)(F)F)cc2)o1`, the Potency is 5.62 µM (active).

Regarding `CCCn1cc(S(=O)(=O)c2ccc(Cl)cc2)c(=O)c2cc(OC)ccc21`, the Potency was 12.6 µM (active).

As to `Clc1ccc2nnnc(-c3ccccc3)c2c1`, the Potency was 3.98 µM (active).

As for `CC(=O)NC(C)c1nc2ccccc2n1CC(=O)N1C(C)CCCC1C` (stereo not drawn), the Potency entry was “inactive”.

Turning to `CC(=O)Nc1sc2c(c1-c1nc3ccccc3s1)CCN(C(C)C)C2`, the Potency is 4.47 µM (active).

Turning to `CC[C@H]1OC(=O)[C@H](C)[C@@H](O[C@H]2C[C@@](C)(OC)[C@@H](O)[C@H](C)O2)[C@H](C)[C@@H](O[C@@H]2O[C@H](C)C[C@H](N(C)C)[C@H]2O)[C@](C)(O)C[C@@H](C)CN(C)[C@H](C)[C@@H](O)[C@]1(C)O`, the Potency was 14.1 µM (active).

On to `CSc1ccccc1OCc1cc(C(=O)NCCCn2nc(C)cc2C)no1`, for which the Potency is 15.8 µM (active).

In the case of `CCCCN(C)C(=O)C1CCC(CNS(=O)(=O)c2ccc3c(c2)CC(C)N3C(=O)C2CC2)CC1` (stereo not drawn), the Potency is 12.6 µM (active).

As for `COc1cccc(CN(C)Cc2cc(=O)oc3c(C)c(C)ccc23)c1`, the Potency result is “inactive”.

In the case of `Cn1nnnc1Sc1ncnc2scc(-c3ccc[nH]3)c12`, the Potency is 12.6 µM (active).

As to `Cn1c(CCN2CCCC2)nc2cc(NS(=O)(=O)c3ccccc3)ccc21`, the Potency was 3.55 µM (active).

Take `Cc1cc(C)c(NC(=O)c2cccc3c2C(=O)N(C2CCCCC2)C3)c(C)c1`: the Potency was 10 µM (active).

For the molecule `CSc1c(CC(=O)Nc2ccccc2)n(C)c2ccccc12`, the Potency is 8.91 µM (active).

For the molecule `COc1cccc(Nc2ccc(N3CCCCC3)cc2)c1OC`, the Potency is 6.31 µM (active).

Take `CC(C)NC(=O)c1onc(CSc2ccc(C(C)C)cc2)c1C(=O)O`: the Potency result is “inactive”.

In the case of `CCC(C)[C@H](NC(=O)NCCCOC(C)C)C(=O)OC` (stereo partly drawn), the Potency entry is “inactive”.

Consider `O=C(CN1C2=NCCCN2c2ccccc21)c1ccc2c(c1)OCO2`, for which the Potency is 11.2 µM (active).

Take `CC(=O)NC[C@@H]1CN(c2ccc(N3CCOCC3)c(F)c2)C(=O)O1`: the Potency entry is “inactive”.

Consider `COC(=O)c1ccc(C2N=C(c3cccs3)CC(c3ccccc3O)N2)cc1` (stereo not drawn), for which the Potency is 8.91 µM (active).

As for `CN(Cc1cccc(Cl)c1Cl)C(=O)c1ccc(NC(=O)CC#N)cc1`, the Potency is 3.98 µM (active).
